PubChem BioAssay (NCI)
Compounds without any hit were thinned out: in the full panel of roughly 83,000, 20% have a hit.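 Single-concentration screen, 48 h exposure, 96-well plates. Endpoint: percent growth. Below 10 = active.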 Active and inactive are the calls of the source.

Assays:
Test in all cases: NCI-60 one-dose screen, 48 h (100 = growth as untreated, 0 = no growth, -100 = all killed)
Settings in all cases: 10 µM unless noted
DU-145 prostate = system: DU-145 prostate
K-562 leukemia = system: K-562 leukemia
MDA-MB-231 breast = system: MDA-MB-231 breast
RXF 393 renal = system: RXF 393 renal
SF-268 CNS = system: SF-268 CNS
SF-295 CNS = system: SF-295 CNS
SF-539 CNS = system: SF-539 CNS
UACC-257 melanoma = system: UACC-257 melanoma
M14 melanoma = system: M14 melanoma
HCT-15 colon = system: HCT-15 colon
HT29 colon = system: HT29 colon
SNB-75 CNS = system: SNB-75 CNS
SNB-19 CNS = system: SNB-19 CNS
U251 CNS = system: U251 CNS
PC-3 prostate = system: PC-3 prostate
SK-MEL-5 melanoma = system: SK-MEL-5 melanoma
UACC-62 melanoma = system: UACC-62 melanoma
LOX IMVI melanoma = system: LOX IMVI melanoma
SK-MEL-28 melanoma = system: SK-MEL-28 melanoma
MALME-3M melanoma = system: MALME-3M melanoma

Measured: growth

NC(N)=Nc1ccc(Oc2cccc(Oc3ccc(Cl)c(C(F)(F)F)c3)c2)cn1
active: DU-145 prostate -91.9% | K-562 leukemia -54.7% | MDA-MB-231 breast -82.9% | RXF 393 renal 7.96% | SF-295 CNS -93.5% | SF-539 CNS -79.7% | UACC-257 melanoma -56% | M14 melanoma -84.3% | HCT-15 colon -83.7% | HT29 colon -68.4% | SNB-19 CNS -84.5% | U251 CNS -82.2% | PC-3 prostate -93.8% | UACC-62 melanoma -77.5% | LOX IMVI melanoma -88.6% | SK-MEL-28 melanoma -29.4%
inactive: SF-268 CNS 64.9% | SNB-75 CNS 73.3% | SK-MEL-5 melanoma 14.3%

O=C(CCn1cc[n+](CC(=O)c2ccc(-c3ccccc3)cc2)c1)Nc1cccc2cccnc12
inactive: DU-145 prostate 90.9% | K-562 leukemia 45.9% | MDA-MB-231 breast 65.1% | RXF 393 renal 90.5% | SF-268 CNS 72.2% | SF-295 CNS 100% | SF-539 CNS 80.8% | UACC-257 melanoma 40.9% | M14 melanoma 82.3% | HCT-15 colon 96.5% | HT29 colon 70.7% | SNB-75 CNS 45.4% | SNB-19 CNS 61.4% | U251 CNS 61.2% | PC-3 prostate 55.9% | SK-MEL-5 melanoma 81.1% | UACC-62 melanoma 58.8% | LOX IMVI melanoma 82.5% | SK-MEL-28 melanoma 67.3%

CC1(C)NCCC[C@]2(C)[C@H]3C/C(=N\O)C4[C@@H]5C[C@@](C)(CO)CC[C@]5(C)CC[C@@]4(C)[C@]3(C)CC[C@@H]12 (stereo not given in full)
inactive: DU-145 prostate 106% | K-562 leukemia 80.7% | MDA-MB-231 breast 93.7% | RXF 393 renal 91.5% | SF-268 CNS 87.6% | SF-295 CNS 100% | SF-539 CNS 97.8% | UACC-257 melanoma 102% | M14 melanoma 101% | HCT-15 colon 93.1% | HT29 colon 88.9% | SNB-75 CNS 75.1% | SNB-19 CNS 96.6% | U251 CNS 87.3% | PC-3 prostate 88.9% | SK-MEL-5 melanoma 98.7% | UACC-62 melanoma 95.2% | LOX IMVI melanoma 101% | SK-MEL-28 melanoma 103%

CC(C)(C)c1ccc(C(=O)Nc2nc3ccc(O)cc3s2)cc1
inactive: DU-145 prostate 48.2% | MDA-MB-231 breast 69.5% | RXF 393 renal 46.3% | SF-268 CNS 55.9% | SF-539 CNS 38.1% | UACC-257 melanoma 31.8% | M14 melanoma 14.3% | SNB-75 CNS 96.2% | SNB-19 CNS 63.5% | U251 CNS 59.1% | PC-3 prostate 50.1% | SK-MEL-5 melanoma 37.5% | UACC-62 melanoma 45.1% | LOX IMVI melanoma 10.4% | SK-MEL-28 melanoma 47.1%
active: K-562 leukemia 8.79% | SF-295 CNS 3.43% | HCT-15 colon -5.95% | HT29 colon 2.02%

O=C(Cn1cc[n+](CC(=O)c2ccc(-c3ccccc3)cc2)c1)Nc1cccc2cccnc12
inactive: DU-145 prostate 86.4% | K-562 leukemia 50.5% | MDA-MB-231 breast 73.1% | RXF 393 renal 98.3% | SF-268 CNS 65.5% | SF-295 CNS 102% | SF-539 CNS 79.1% | UACC-257 melanoma 34.4% | M14 melanoma 85% | HCT-15 colon 101% | HT29 colon 59.8% | SNB-75 CNS 63.4% | SNB-19 CNS 57.7% | U251 CNS 58.3% | PC-3 prostate 54.5% | SK-MEL-5 melanoma 69.6% | UACC-62 melanoma 59.1% | LOX IMVI melanoma 79.2% | SK-MEL-28 melanoma 74.9%

Cn1ccnc1C(=O)/C=C/c1ccc(NC(=O)c2ccc(F)cc2)cc1
inactive: K-562 leukemia 15% | MALME-3M melanoma 87.8% | MDA-MB-231 breast 22.1% | SF-268 CNS 21.8% | SF-295 CNS 52.5% | UACC-257 melanoma 84.2% | HCT-15 colon 16.9% | SNB-75 CNS 46.9% | SNB-19 CNS 28.1% | PC-3 prostate 27.6% | SK-MEL-5 melanoma 68.2% | UACC-62 melanoma 49.9% | SK-MEL-28 melanoma 90.9%
active: DU-145 prostate 9.78% | SF-539 CNS -3.29% | HT29 colon 7.13% | LOX IMVI melanoma 6.38%

O=C(CCn1c[n+](CC(=O)c2ccc(F)cc2)c2ccccc21)Nc1cccc2cccnc12
inactive: DU-145 prostate 96.6% | K-562 leukemia 58.5% | MDA-MB-231 breast 57.4% | RXF 393 renal 92.7% | SF-268 CNS 78.6% | SF-295 CNS 99.2% | SF-539 CNS 89.6% | UACC-257 melanoma 47.6% | M14 melanoma 79.8% | HCT-15 colon 106% | HT29 colon 58.6% | SNB-75 CNS 75.6% | SNB-19 CNS 71.1% | U251 CNS 79.3% | PC-3 prostate 63.4% | SK-MEL-5 melanoma 33.4% | UACC-62 melanoma 55.7% | LOX IMVI melanoma 84.6% | SK-MEL-28 melanoma 60.1%

COc1c(N2CC3CCCNC3C2)c(F)cc2c(=O)c(C(=O)N/N=C/c3ccc(F)cc3)cn(C3CC3)c12 (stereo not given)
inactive: DU-145 prostate 102% | K-562 leukemia 18.9% | MALME-3M melanoma 86.3% | MDA-MB-231 breast 82.3% | SF-268 CNS 82.9% | SF-295 CNS 97.7% | SF-539 CNS 87.7% | UACC-257 melanoma 79.5% | HCT-15 colon 45.9% | HT29 colon 45.9% | SNB-75 CNS 83.6% | SNB-19 CNS 99.5% | PC-3 prostate 76.4% | SK-MEL-5 melanoma 82.7% | UACC-62 melanoma 80.2% | LOX IMVI melanoma 46.1% | SK-MEL-28 melanoma 81%

COc1cc(C2N=C(NNc3ccccc3)NC(C)=C2C(C)=O)ccc1O (stereo not given)
inactive: DU-145 prostate 108% | K-562 leukemia 66.8% | MALME-3M melanoma 106% | MDA-MB-231 breast 76.8% | SF-268 CNS 86.3% | SF-295 CNS 101% | SF-539 CNS 98.7% | UACC-257 melanoma 110% | HCT-15 colon 81% | HT29 colon 115% | SNB-75 CNS 88.6% | SNB-19 CNS 93.3% | PC-3 prostate 84.5% | SK-MEL-5 melanoma 104% | UACC-62 melanoma 43% | SK-MEL-28 melanoma 101%

C#CCn1cccc1CNc1ccc(OC)cc1
active: DU-145 prostate -96.6% | K-562 leukemia -46.9% | MDA-MB-231 breast -53.9% | RXF 393 renal -32.3% | SF-268 CNS -56% | SF-295 CNS -92% | SF-539 CNS -94.4% | M14 melanoma 7.08% | HCT-15 colon -79.2% | HT29 colon -50.4% | SNB-75 CNS -79.9% | SNB-19 CNS -90.1% | U251 CNS -74.6% | PC-3 prostate -93.3% | SK-MEL-5 melanoma -6.24% | UACC-62 melanoma -91.7% | LOX IMVI melanoma -84.8% | SK-MEL-28 melanoma -48.9%
inactive: UACC-257 melanoma 23.6%

COc1ccc(C2CC(c3ccc(Nc4nc(NCCO)nc(N5CCOCC5)n4)cc3)=Nc3c(N)nc(N)nc3N2)cc1 (stereo not given)
inactive: DU-145 prostate 103% | K-562 leukemia 99.1% | MDA-MB-231 breast 90.6% | RXF 393 renal 114% | SF-268 CNS 90.2% | SF-295 CNS 106% | SF-539 CNS 92.2% | UACC-257 melanoma 109% | M14 melanoma 107% | HCT-15 colon 100% | HT29 colon 102% | SNB-75 CNS 86.4% | SNB-19 CNS 102% | U251 CNS 95.5% | PC-3 prostate 105% | SK-MEL-5 melanoma 96.2% | UACC-62 melanoma 104% | LOX IMVI melanoma 103% | SK-MEL-28 melanoma 108%

O=C(CCn1c[n+](CC(=O)c2ccc(-c3ccccc3)cc2)c2ccccc21)Nc1cccc2cccnc12
inactive: DU-145 prostate 78.9% | K-562 leukemia 22.9% | MDA-MB-231 breast 49.6% | RXF 393 renal 69.6% | SF-268 CNS 55% | SF-295 CNS 89.6% | SF-539 CNS 75.5% | UACC-257 melanoma 23.6% | M14 melanoma 49.1% | HCT-15 colon 93.8% | HT29 colon 51.8% | SNB-75 CNS 41% | SNB-19 CNS 41.6% | U251 CNS 42.9% | PC-3 prostate 30.9% | SK-MEL-5 melanoma 20.8% | UACC-62 melanoma 15.1% | LOX IMVI melanoma 57.9% | SK-MEL-28 melanoma 38.9%

COc1ccc(-c2nc3cccc(O)c3c(=O)n2Cc2ccccc2)cc1COc1ccc(NC(C)=O)cc1
inactive: DU-145 prostate 50.2% [3 µM] | K-562 leukemia 18.9% [3 µM] | MDA-MB-231 breast 64.2% [3 µM] | RXF 393 renal 52.6% [3 µM] | SF-268 CNS 58.2% [3 µM] | SF-295 CNS 23.8% [3 µM] | SF-539 CNS 40.1% [3 µM] | UACC-257 melanoma 67.2% [3 µM] | M14 melanoma 53.8% [3 µM] | HCT-15 colon 12.5% [3 µM] | HT29 colon 55.9% [3 µM] | SNB-75 CNS 44.8% [3 µM] | SNB-19 CNS 42% [3 µM] | U251 CNS 30% [3 µM] | PC-3 prostate 36.5% [3 µM] | SK-MEL-5 melanoma 29.4% [3 µM] | UACC-62 melanoma 37.3% [3 µM] | SK-MEL-28 melanoma 55.4% [3 µM]
active: LOX IMVI melanoma 2.67% [3 µM]

COc1ccccc1-n1cc(C#N)c(N)c1C(=O)c1ccc(C)cc1
inactive: DU-145 prostate 99.2% | K-562 leukemia 28.4% | MDA-MB-231 breast 90.9% | RXF 393 renal 76.6% | SF-268 CNS 90.6% | SF-295 CNS 74.1% | SF-539 CNS 97% | UACC-257 melanoma 78.3% | M14 melanoma 59.8% | HCT-15 colon 47.1% | HT29 colon 73.7% | SNB-75 CNS 82% | SNB-19 CNS 77.1% | U251 CNS 79.4% | PC-3 prostate 74.5% | SK-MEL-5 melanoma 92% | UACC-62 melanoma 22.2% | LOX IMVI melanoma 80.1% | SK-MEL-28 melanoma 73.9%

NC(N)=Nc1ccc(Nc2cccc(Oc3ccc(Cl)c(C(F)(F)F)c3)c2)cn1
active: K-562 leukemia -48.8% | U251 CNS -68.8% | PC-3 prostate -55.8% | LOX IMVI melanoma -97.2%
inactive: DU-145 prostate 38.3% | MDA-MB-231 breast 47.5% | RXF 393 renal 56.6% | SF-268 CNS 53.6% | SF-295 CNS 23.8% | SF-539 CNS 78.5% | UACC-257 melanoma 31.9% | M14 melanoma 41.2% | HCT-15 colon 42% | HT29 colon 18.9% | SNB-75 CNS 52.7% | SNB-19 CNS 24.3% | SK-MEL-5 melanoma 28.3% | UACC-62 melanoma 45.6% | SK-MEL-28 melanoma 60.7%

CCCCCc1ccc(S(=O)(=O)Nc2cccc(-c3csc(NC(=O)CN4CCN(C)CC4)n3)c2)cc1
active: K-562 leukemia 7.06% | LOX IMVI melanoma -58%
inactive: DU-145 prostate 82.4% | MALME-3M melanoma 45.7% | MDA-MB-231 breast 74.2% | SF-268 CNS 78.4% | SF-295 CNS 104% | SF-539 CNS 82.9% | UACC-257 melanoma 93% | HCT-15 colon 11.7% | HT29 colon 25.5% | SNB-75 CNS 89.5% | SNB-19 CNS 85% | PC-3 prostate 67.1% | SK-MEL-5 melanoma 50.8% | UACC-62 melanoma 92.2% | SK-MEL-28 melanoma 89.4%
